Screens: PubChem BioAssay, several laboratories
tim23-1 inh – tim23-1 yeast growth inhibition. S. cerevisiae tim23-1 growth, BacTiter-Glo luminescence, 24 h. inhibition, % at 20 µM. 330,000 compounds, 1.3% hits. AID 463212;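 active means growth inhibition of the mutant yeast at or above 50%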;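 further: temperature-sensitive mutant grown at 25 °C; plate controls were DMSO-treated mutant yeast for no effect and medium wells lacking yeast for full effect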
PfHsp90 yeast 2 – growth inhibition of yeast expressing Plasmodium Hsp90; S. cerevisiae expressing PfHsp90, BacTiter-Glo ATP, 48 h; yeast lacking PDR1 and PDR3 efflux regulators; inhibition, % at 9.4 µM; 310,000 compounds, 0.32% hits;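 active means every replicate shows inhibition above about 80%, whatever the replicate mean, limit read from the data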;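 further: 0% = DMSO neutral controls and 100% = 20 µM radicicol positive controls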
tim10-1 inh – growth inhibitors of tim10-1 mutant yeast. S. cerevisiae tim10-1 ts strain growth, BacTiter-Glo, 24 h. inhibition, % at 20 µM. 330,000 compounds, 2.2% hits. AID 463190;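 active means inhibition of at least 40%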;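 further: mutant grown at 25 °C; 0% = DMSO wells with yeast and 100% = wells holding no yeast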
B2AR ag – activates human beta-2 adrenergic receptor causing internalization; Am2.2-beta2AR cells, FAP receptor internalization, flow cytometry; response, % (test concentration not listed); 340,000 compounds, 0.43% hits; AID 504454;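 active means response above a set limit, near 3 SD of response in nonfluorescent compounds, cut at about 42% in these data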
Target sequence (P07550 whole entry, looked up): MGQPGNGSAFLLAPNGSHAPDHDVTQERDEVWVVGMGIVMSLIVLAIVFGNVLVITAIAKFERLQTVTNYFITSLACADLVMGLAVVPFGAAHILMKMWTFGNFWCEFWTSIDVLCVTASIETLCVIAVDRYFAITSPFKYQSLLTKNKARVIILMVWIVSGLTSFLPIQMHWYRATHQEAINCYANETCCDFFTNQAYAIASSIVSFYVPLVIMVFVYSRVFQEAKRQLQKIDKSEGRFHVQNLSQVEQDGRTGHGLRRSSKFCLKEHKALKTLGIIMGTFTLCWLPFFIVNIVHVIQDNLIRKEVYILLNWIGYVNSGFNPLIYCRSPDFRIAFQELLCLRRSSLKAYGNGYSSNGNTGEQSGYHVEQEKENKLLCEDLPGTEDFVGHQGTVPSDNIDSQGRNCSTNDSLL
TIM10 inh – TIM10 yeast growth inhibition; S. cerevisiae TIM10 strain growth, BacTiter-Glo luminescence, 24 h; inhibition, % at 10 µM; 330,000 compounds, 1.4% hits;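 active means inhibition of 40% or more at the single tested concentration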;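 further: wild-type TIM10 isogenic control strain grown at permissive 25 °C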
tim10-1 confirm – confirmation of tim10-1 mutant yeast growth inhibitors; inhibition, % at 20 µM; shares compounds with tim10-1 inh; AID 463213; S. cerevisiae tim10-1 ts strain growth, BacTiter-Glo, 24 h; 7,400 compounds, 56% hits;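 active means inhibition of yeast growth at or above a set limit in either of two repeat tests at 20 µM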;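 further: tim10-1 mutant grown at permissive 25 °C to find synthetic lethal compounds; 0% = DMSO yeast wells and 100% = medium wells without yeast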
tim10 confirm – confirmation of TIM10 yeast growth inhibitors; shares compounds with TIM10 inh; S. cerevisiae tim10 strain growth, BacTiter-Glo luminescence, 24 h; inhibition, % at 10 µM; 4,600 compounds, 63% hits; AID 463215;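 active means inhibition of yeast growth at or above a set limit in either of two replicates at 10 µM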;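 further: this counterscreen used the strain with wild-type TIM10; 0% = yeast with DMSO and 100% = medium wells lacking yeast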
tim23-1 conf – tim23-1 yeast growth inhibition, confirmed | shares compounds with tim23-1 inh | S. cerevisiae tim23-1 growth, BacTiter-Glo luminescence, 24 h | inhibition, % at 20 µM | 4,400 compounds, 83% hits | AID 463218;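 active means inhibition above about 39% in either of two replicate wells at 20 µM, limit read from the data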;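 further: temperature-sensitive tim23-1 mutant grown at 25 °C; 0% = DMSO wells with yeast and 100% = medium wells without yeast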
The depositor's hits bear a star; nt = no result given. Rows were chosen to be rich in hits. Some 3.8% of all compounds tested hit in one or more screens of this group.

SMILES	tim23-1 inh	PfHsp90 yeast 2	tim10-1 inh	B2AR ag	TIM10 inh	tim10-1 confirm	tim10 confirm	tim23-1 conf
Cc1cccc(NC(=O)/C(C#N)=C/c2ccccc2Cl)n1	71*	23	52*	11	42*	25	32*	62*
CCOC(=O)c1sc(NC(=O)c2c(C)nn(Cc3ccccc3)c2C)cc1C	50*	19	43*	5	61*	46*	-1	52*
O=C(/C=C/c1ccccc1O)c1ccco1	52*	20	44*	26	40	35*	nt	50*
Cc1ccc(S(=O)(=O)/N=C(\Sc2ccccc2)c2ccccc2)cc1	52*	20	51*	15	29	33*	nt	62*
CCc1ccc2oc(-c3cc(N)ccc3Cl)nc2c1	56*	-19	44*	10	50*	27	23	47*
CC(C)C(c1nnnn1C1CCCC1)N1CCc2ccccc21 (stereo unspecified)	39	-39	36	1	14	nt	nt	nt
O=C(Nc1nc(-c2cccs2)c(C(=O)C(F)(F)F)s1)c1ccccc1	69*	-11	61*	-1	33	50*	nt	70*
COc1ccc(/C=N/N=C/c2ccc(OC)c(OC)c2)cc1OC	3	nt	19	3	-4	nt	nt	nt
COc1cc(OC)cc(C(=O)O/N=C(\N)c2cccc(C)c2)c1	86*	-20	53*	11	79*	40*	85*	83*
CC(=O)Cc1nsc(NC(=O)c2ccc(-c3ccc(Cl)cc3Cl)o2)n1	57*	-44	46*	-2	7	35*	nt	53*
COc1ccc2c(c1)c1ccc3c(c1n2C)C(=O)C=CC3=O	68*	7	47*	96*	55*	60*	93*	-19
COc1ccc(C2NC(c3ccc(OC)c(OC)c3OC)C(C)C(=O)C2C)c(OC)c1OC (stereo unspecified)	13	-13	9	7	17	nt	nt	nt
Cc1cc(C)cc(NC(=O)CCc2c(C)nn(-c3ccc(N4CCOCC4)nn3)c2C)c1	12	-1	26	-9	-1	nt	nt	nt
COc1ccccc1Nc1ccc(NC(=O)c2cccc([N+](=O)[O-])c2C)cc1	36	7	29	7	24	nt	nt	nt
COC(=O)c1ccc(Cl)c(NC(=O)NC23CC4CC(CC(C4)C2)C3)c1	24	9	25	2	26	nt	nt	nt
Cn1cnc2c1c(=O)n(Cc1cccc(Cl)c1)c(=O)n2C	-3	21	4	10	-15	nt	nt	nt
COC(=O)COc1ccc(-c2ccccc2)cc1C=O	65*	-4	66*	0	73*	60*	73*	83*
CCOC(=O)C1CCN(C(=O)c2cc3c(ccc4ccccc43)o2)CC1	27	-4	27	11	-8	nt	nt	nt
CNc1nc(N)c([N+](=O)[O-])c(Nc2cccc(F)c2)n1	80*	12	52*	6	67*	48*	79*	79*
COc1cc(NC(=O)c2c(Cl)cnn2C)c(OC)cc1Cl	10	-30	21	-10	1	nt	nt	nt
COc1ccccc1/C=C1\N=C(C(C)(C)C)OC1=O	51*	1	44*	8	47*	47*	34*	67*
N#CC1=C(c2ccccc2)/C(=C/c2ccccc2)OC1=O	61*	3	34	36	44*	nt	52*	59*
O=S(=O)(O)c1cc(O)c2c(O)c(N=Nc3cc(Cl)ccc3O)c(S(=O)(=O)O)cc2c1	31	19	32	15	23	nt	nt	nt
CCN(CC(=O)Nc1c(F)cccc1F)C(=O)c1ccc(N2CCCCC2)c([N+](=O)[O-])c1	19	12	9	-5	-1	nt	nt	nt
Oc1ccc2ccccc2c1CNc1ccc(Br)cn1	61*	2	46*	-1	37	63*	nt	68*
SMILES	tim23-1 inh	PfHsp90 yeast 2	tim10-1 inh	B2AR ag	TIM10 inh	tim10-1 confirm	tim10 confirm	tim23-1 conf
O=C(/C=C/c1ccc(Cl)c(Cl)c1)n1cccn1	59*	-15	61*	2	50*	41*	-13	44*
CCN(Cc1ccc(O)cc1)CC1CCCN(CCc2cccc(F)c2)C1 (stereo unspecified)	-137	-18	-62	6	-68	nt	nt	nt
O=C(NCc1cccc(F)c1)c1ccc2nc(N3CCOCC3)sc2c1	13	11	12	3	1	nt	nt	nt
COc1ccc2cc(C(=O)N3CCc4ccccc43)[nH]c2c1	15	-8	14	8	1	nt	nt	nt
O=[N+]([O-])c1cc(S(=O)(=O)C(F)(F)F)ccc1Sc1nc2ccccc2[nH]1	68*	-16	60*	13	58*	48*	51*	59*
Cc1cc(C)cc(OC(=O)CS(=O)c2ccc(C(F)(F)F)cc2[N+](=O)[O-])c1 (stereo unspecified)	66*	-46	51*	52*	31	28*	nt	68*
O=C(Nc1csc([N+](=O)[O-])c1)Nc1ccccc1Cl	66*	0	51*	8	54*	49*	67*	56*
O=C(c1ccccc1)c1cccc(NC(=O)c2ccc(Br)o2)c1	53*	-10	45*	-10	75*	36*	-13	77*
CCNC(=O)CSc1nnc(-c2cccc(S(=O)(=O)N3CCOCC3)c2)o1	14	nt	12	-6	2	nt	nt	nt
O=C(O)c1ccccc1CC(CCc1ccccc1)C(=O)O (stereo unspecified)	nt	-5	nt	4	nt	nt	nt	nt
Cc1nnnn1/C(=C\c1ccccc1)C(=O)OCC(=O)Nc1cccc(S(=O)(=O)N(C)C)c1	28	-1	15	15	11	nt	nt	nt
O=[N+]([O-])c1nn(-c2ccc3c(c2)OCCO3)n(O)c1=NC1CCCCCC1	56*	-19	53*	-7	55*	56*	45*	48*
CCCCNC(=O)Cc1coc2ccc3ccccc3c12	45	-24	30	-7	38	nt	nt	nt
CC1=NN(c2cccc(C(=O)O)c2)C(=O)/C1=C\C=C/c1ccccc1	53*	nt	43*	nt	47*	47*	42*	62*
CNc1nc(N)c([N+](=O)[O-])c(N2CCCCCC2)n1	19	-4	27	-5	7	nt	nt	nt
Cc1cccc(/C(N)=N/OC(=O)c2cccc3ccccc23)c1	82*	nt	64*	3	87*	54*	85*	47*
